Experimental data as given in PubChem BioAssay (EPA / NIEHS).
Calls of active or inactive are those of the source. Rule for the calls: active = hit-call score of the fitted dose curve at least 0.9, where 1 is the maximum; inactive = score below 0.9.

How the values were obtained:
[1] = read-out: CFLAR gene, CFLAR (gene 8837); assay: LTEA_HepaRG_CFLAR: Life Technologies and Expression Analysis (LTEA) Assay for CFLAR gene using HepaRG (AID 2283455); details: mRNA level, 48 h; actives raise or lower the signal
Summary of the method: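 HepaRG, 48 h exposure, 8-pt conc-response (100 uM top, half-log), 0.5% DMSO vehicle, duplicates. CFLAR expression by qRT-PCR; ACTB/GAPDH/POLR2A normalization; gain or loss fit vs DMSO baseline.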

[2] = read-out: Forkhead box O1 (FOXO1), FOXO1 (gene 2308); assay: LTEA_HepaRG_FOXO1: Life Technologies and Expression Analysis (LTEA) Assay for Forkhead box O1 (FOXO1) using HepaRG (AID 2283456); details: mRNA level, 48 h; actives raise or lower the signal
Summary of the method: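 Readout is FOXO1 transcript level by multiplexed qRT-PCR against three housekeeping genes, curve-fitted in both directions relative to 0.5% DMSO vehicle. Human HepaRG cultures received chemicals for 48 h, up to 100 uM in half-log steps.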

[3] = read-out: growth arrest and DNA damage 45 (GADD45A), GADD45A (gene 1647); assay: LTEA_HepaRG_GADD45A: Life Technologies and Expression Analysis (LTEA) Assay for growth arrest and DNA damage 45 (GADD45A) using HepaRG (AID 2283458); details: mRNA level, 48 h; actives raise or lower the signal
Summary of the method: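 Cells plated and cultured 48 h, switched to serum-free induction medium, then dosed for 48 h (100 uM top, half-log dilutions, 0.5% DMSO). RNA was isolated and transcript measured by Fluidigm qRT-PCR.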

[4] = read-out: Forkhead box O3 (FOXO3), FOXO3 (gene 2309); assay: LTEA_HepaRG_FOXO3: Life Technologies and Expression Analysis (LTEA) Assay for Forkhead box O3 (FOXO3) using HepaRG (AID 2283459); details: mRNA level, 48 h; actives raise or lower the signal
Summary of the method: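 HepaRG, 48 h post-dose; 8 conc., half-log from 100 uM, 0.5% DMSO, duplicates; serum-free induction medium. Readout: FOXO3 mRNA, TaqMan qRT-PCR, housekeeping-normalized. Bidirectional curve fit vs DMSO baseline.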

[5] = read-out: ABC Transporter (ABCB1), ABCB1 (gene 5243); assay: LTEA_HepaRG_ABCB1: Life Technologies and Expression Analysis (LTEA) Assay for ABC Transporter (ABCB1) using HepaRG (AID 2283460); details: mRNA level, 48 h; actives raise or lower the signal
Summary of the method: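 Expression of ABCB1 was quantified by qRT-PCR against three housekeeping genes after human HepaRG cultures received test chemicals for 48 hours. Concentrations spanned eight half-log steps topping at 100 uM in 0.5% DMSO; gain or loss of signal was fitted relative to vehicle.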

[6] = read-out: growth arrest and DNA damage 45 (GADD45B), GADD45B (gene 4616); assay: LTEA_HepaRG_GADD45B: Life Technologies and Expression Analysis (LTEA) Assay for growth arrest and DNA damage 45 (GADD45B) using HepaRG (AID 2283461); details: mRNA level, 48 h; actives raise or lower the signal
Summary of the method: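 Differentiated HepaRG cells, plated 48 h then switched to serum-free induction medium, were exposed 48 h in duplicate to eight half-log concentrations from 100 uM in 0.5% DMSO; mRNA quantified by qRT-PCR, normalized to ACTB/GAPDH/POLR2A, bidirectional fit versus DMSO.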

[7] = read-out: ABC Transporter (ABCC3), ABCC3 (gene 8714); assay: LTEA_HepaRG_ABCC3: Life Technologies and Expression Analysis (LTEA) Assay for ABC Transporter (ABCC3) using HepaRG (AID 2283462); details: mRNA level, 48 h; actives raise or lower the signal
Summary of the method: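 HepaRG cells in serum-free induction medium were exposed for 48 h in duplicate to 8-point half-log concentrations topping at 100 uM in 0.5% DMSO. ABCC3 mRNA was measured by qRT-PCR normalized to ACTB, GAPDH and POLR2A, with bidirectional fitting versus DMSO.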

[8] = read-out: ABC Transporter (ABCB11), ABCB11 (gene 8647); assay: LTEA_HepaRG_ABCB11: Life Technologies and Expression Analysis (LTEA) Assay for ABC Transporter (ABCB11) using HepaRG (AID 2283463); details: mRNA level, 48 h; actives raise or lower the signal
Summary of the method: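 ABCB11 transcript levels are read by Fluidigm TaqMan qRT-PCR after 48 h chemical treatment of human HepaRG cells. Concentrations span 100 uM downward in half-log steps with 0.5% DMSO; gain or loss is fitted against DMSO controls.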

[9] = read-out: ABC Transporter (ABCC2), ABCC2 (gene 1244); assay: LTEA_HepaRG_ABCC2: Life Technologies and Expression Analysis (LTEA) Assay for ABC Transporter (ABCC2) using HepaRG (AID 2283464); details: mRNA level, 48 h; actives raise or lower the signal
Summary of the method: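 HepaRG cells were plated 48 h, switched to serum-free induction medium, then exposed in duplicate for 48 h to 8 concentrations (top 100 uM, half-log steps, 0.5% DMSO). ABCC2 mRNA was measured by qRT-PCR normalized to ACTB/GAPDH/POLR2A; bidirectional fitting versus DMSO.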

[10] = read-out: Broad substrate specificity ATP-binding cassette transporter ABCG2 (Homo sapiens) (UniProt Q9UNQ0); assay: LTEA_HepaRG_ABCG2: Life Technologies and Expression Analysis (LTEA) Assay for ABC Transporter (ABCG2) using HepaRG (AID 2283465); details: mRNA level, 48 h; actives raise or lower the signal
Summary of the method: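 Read-out is ABCG2 mRNA induction or loss quantified by qRT-PCR after 48 h chemical treatment of human HepaRG cells, normalized to three housekeeping genes. Concentrations reached 100 uM top in half-log steps; fitting was bidirectional against 0.5% DMSO.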

[11] = read-out: ATP-citrate lyase (ACLY), ACLY (gene 47); assay: LTEA_HepaRG_ACLY: Life Technologies and Expression Analysis (LTEA) Assay for ATP-citrate lyase (ACLY) using HepaRG (AID 2283466); details: mRNA level, 48 h; actives raise or lower the signal
Summary of the method: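 HepaRG, 48 h exposure, 8-pt half-log dilutions (top 100 uM), 0.5% DMSO. Readout: ACLY mRNA, TaqMan qRT-PCR, housekeeping-normalized (ACTB/GAPDH/POLR2A). Bidirectional curve fit vs DMSO.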

[12] = read-out: Peroxisomal acyl-coenzyme A oxidase 1 (ACOX1) gene, ACOX1 (gene 51); assay: LTEA_HepaRG_ACOX1: Life Technologies and Expression Analysis (LTEA) Assay for Peroxisomal acyl-coenzyme A oxidase 1 (ACOX1) gene using HepaRG (AID 2283467); details: mRNA level, 48 h; actives raise or lower the signal
Summary of the method: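 Measured by qRT-PCR against three housekeeping genes: ACOX1 transcript change in human HepaRG cells after 48 h dosing. Concentrations ran up to 100 uM in half-log steps. Curves were fitted bidirectionally relative to 0.5% DMSO.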

[13] = read-out: Alkaline Phosphatase, Placental (ALPP) gene, ALPP (gene 250); assay: LTEA_HepaRG_ALPP: Life Technologies and Expression Analysis (LTEA) Assay for Alkaline Phosphatase, Placental (ALPP) gene using HepaRG (AID 2283468); details: mRNA level, 48 h; actives raise or lower the signal
Summary of the method: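 Differentiated human HepaRG cells were plated and cultured 48 h, then exposed in duplicate for 48 h in serum-free induction medium to eight half-log concentrations from 100 uM in 0.5% DMSO. ALPP mRNA was measured by TaqMan qRT-PCR, normalized to ACTB, GAPDH, POLR2A.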

[14] = read-out: Bcl-2 (BAD) gene, BAD (gene 572); assay: LTEA_HepaRG_BAD: Life Technologies and Expression Analysis (LTEA) Assay for Bcl-2 (BAD) gene using HepaRG (AID 2283469); details: mRNA level, 48 h; actives raise or lower the signal
Summary of the method: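 BAD transcript change, measured by qRT-PCR against three housekeeping genes and fitted in both directions relative to 0.5% DMSO, after 48 h chemical treatment of human HepaRG liver cells at concentrations up to 100 uM.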

[15] = read-out: Bcl-2 (BAX) gene, BAX (gene 581); assay: LTEA_HepaRG_BAX: Life Technologies and Expression Analysis (LTEA) Assay for Bcl-2 (BAX) gene using HepaRG (AID 2283470); details: mRNA level, 48 h; actives raise or lower the signal
Summary of the method: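 HepaRG (human liver), 48 h exposure, duplicate wells. 8-pt curve, half-log from 100 uM, 0.5% DMSO. BAX transcript by TaqMan qRT-PCR; ACTB/GAPDH/POLR2A normalization; gain or loss vs DMSO baseline.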

[16] = read-out: adenosine kinase (ADK) gene, ADK (gene 132); assay: LTEA_HepaRG_ADK: Life Technologies and Expression Analysis (LTEA) Assay for adenosine kinase (ADK) gene using HepaRG (AID 2283471); details: mRNA level, 48 h; actives raise or lower the signal
Summary of the method: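 HepaRG (human liver), 48 h chemical exposure, 8-pt half-log series, top 100 uM, 0.5% DMSO vehicle. Readout: ADK mRNA by qRT-PCR vs housekeeping genes; bidirectional curve fit relative to DMSO baseline.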

[17] = read-out: Alpha-fetoprotein (AFP) gene, AFP (gene 174); assay: LTEA_HepaRG_AFP: Life Technologies and Expression Analysis (LTEA) Assay for Alpha-fetoprotein (AFP) gene using HepaRG (AID 2283472); details: mRNA level, 48 h; actives raise or lower the signal
Summary of the method: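 HepaRG, single lot; 48 h post-plating -> serum-free induction medium; cpd 8-pt, 100 uM top, half-log, 0.5% DMSO, duplicate, 48 h. RNA -> qRT-PCR AFP, norm ACTB/GAPDH/POLR2A. Bidirectional fit vs DMSO.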

BCL2L11 (gene 10018) = assay: LTEA_HepaRG_BCL2L11: Life Technologies and Expression Analysis (LTEA) Assay for Bcl-2 (BCL2L11) gene using HepaRG (AID 2283473); details: mRNA level, 48 h; actives raise or lower the signal
Summary of the method: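 Differentiated human HepaRG cells in serum-free induction medium were exposed in duplicate for 48 h to eight concentrations (top 100 uM, half-log steps, 0.5% DMSO). BCL2L11 mRNA was quantified by TaqMan qRT-PCR, normalized to ACTB/GAPDH/POLR2A, bidirectional fit versus DMSO.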

[18] = read-out: Apolipoprotein A-V (APOA5) gene, APOA5 (gene 116519); assay: LTEA_HepaRG_APOA5: Life Technologies and Expression Analysis (LTEA) Assay for Apolipoprotein A-V (APOA5) gene using HepaRG (AID 2283474); details: mRNA level, 48 h; actives raise or lower the signal
Summary of the method: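 Differentiated human HepaRG cells were exposed in duplicate for 48 h to eight half-log concentrations from 100 uM in 0.5% DMSO. APOA5 mRNA was quantified by TaqMan qRT-PCR, normalized to ACTB, GAPDH and POLR2A, and fitted bidirectionally against DMSO.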

[19] = CEETOX_H295R_TESTO: CeeTox H295R High-throughput Steroidogenesis Assay for Testosterone (TESTO) (AID 2283457); details: actives raise or lower the signal
Summary of the method: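 H295R human adrenal cells in DMEM/F12 with ITS+ and Nu-Serum, exposed to chemicals for 48 h. Testosterone in medium measured by MTBE extraction, reverse-phase HPLC-MS/MS; bidirectional fit versus DMSO baseline. MTT viability checked in same wells.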

Measured: outcome

Broad substrate specificity ATP-binding cassette transporter ABCG2 (Homo sapiens), sequence (Q9UNQ0 whole entry, looked up): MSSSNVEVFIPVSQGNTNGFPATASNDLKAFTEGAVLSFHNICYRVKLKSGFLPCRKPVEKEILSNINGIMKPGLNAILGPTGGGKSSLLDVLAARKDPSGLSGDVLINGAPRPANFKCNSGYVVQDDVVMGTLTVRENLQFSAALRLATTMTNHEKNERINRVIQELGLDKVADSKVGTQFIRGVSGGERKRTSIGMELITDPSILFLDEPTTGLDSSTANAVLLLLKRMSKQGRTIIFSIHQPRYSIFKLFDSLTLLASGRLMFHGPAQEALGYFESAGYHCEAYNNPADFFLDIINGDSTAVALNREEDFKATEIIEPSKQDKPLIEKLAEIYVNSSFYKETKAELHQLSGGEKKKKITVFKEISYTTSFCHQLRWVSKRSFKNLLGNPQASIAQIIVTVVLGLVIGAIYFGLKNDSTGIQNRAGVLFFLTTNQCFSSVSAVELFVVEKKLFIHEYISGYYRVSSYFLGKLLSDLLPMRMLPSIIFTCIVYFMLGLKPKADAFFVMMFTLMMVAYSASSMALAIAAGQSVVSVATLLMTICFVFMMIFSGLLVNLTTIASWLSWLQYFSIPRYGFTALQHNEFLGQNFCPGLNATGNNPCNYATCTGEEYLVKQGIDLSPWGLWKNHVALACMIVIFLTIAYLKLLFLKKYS

Cc1ccc([N+](=O)[O-])cc1N
inactive: [1] | [2] | [3] | [4] | [5] | [6] | [7] | [8] | [9] | [10] | [11] | [12] | [13] | [14] | [15] | [16] | [17] | BCL2L11 (gene 10018) | [18]

CCOC(=O)C1=NN(c2ccc(Cl)cc2Cl)C(C)(C(=O)OCC)C1 (stereo not given)
inactive: [19]

C=CC(=O)OCCCCCCOC(=O)C=C
inactive: [19]

COc1ccc(C(=O)c2ccccc2)c(O)c1
inactive: [19]

C1CNCCN1
inactive: [1] | [2] | [3] | [4] | [5] | [6] | [7] | [8] | [9] | [10] | [11] | [12] | [13] | [14] | [15] | [16] | [17] | BCL2L11 (gene 10018) | [18]

Nc1ccc(C(=O)O)cc1
inactive: [1] | [2] | [3] | [4] | [5] | [6] | [7] | [8] | [9] | [10] | [11] | [12] | [13] | [14] | [15] | [16] | [17] | BCL2L11 (gene 10018) | [18]
